{
  "source": "ChEMBL document CHEMBL4513216",
  "about": "“Probing the Open Global Health Chemical Diversity Library for Multistage-Active Starting Points for Next-Generation Antimalarials” (ACS Infect Dis, 2020)",
  "note": "About 8,600 (12%) of roughly 69,000 compounds showed an effect of 50% or more. The list comes from a sample in which strong results are over-represented; it also holds similar structures and randomly drawn compounds.",
  "data": [
    {"test_system": "Plasmodium berghei", "experiment": "Screen against P. berghei liver stage (PbLuc), transformed with Luciferase, at 10uM", "type": "functional, HepG2", "conditions": "tested at 10 uM", "units": {"INHIBITION": "%"}, "values": [
      {"smiles": "Cc1cncc(CN2CC[C@@](O)(CNC(=O)c3c[nH]cn3)[C@H](O)C2)c1", "INHIBITION": 32.7},
      {"smiles": "CCN(CCN(C)C)c1nc(CCN)nc2sc(C)c(C)c12", "INHIBITION": 71},
      {"smiles": "CN1CC2(CCCN(c3cnccn3)C2)OC1=O", "note": "(stereo not drawn)", "INHIBITION": 61},
      {"smiles": "c1nc(N2CCCC2Cn2cncn2)c2sccc2n1", "note": "(stereo not drawn)", "INHIBITION": 10.65},
      {"smiles": "Cc1ccc(NC(=O)C2CSCN2C(=O)c2ccncc2)c(C)c1", "note": "(stereo not drawn)", "INHIBITION": 16.1},
      {"smiles": "c1nc2c(c(C3CCOC3)n1)CCN(Cc1ccoc1)CC2", "note": "(stereo not drawn)", "INHIBITION": 12.1},
      {"smiles": "CN(C)C(=O)[C@]12CCCN(CC3CC3)C[C@H]1CN(c1ccccn1)C2", "INHIBITION": 0.618},
      {"smiles": "Cc1ccccc1C1CCN(CCn2cc(-c3cccc(O)c3)nn2)C1", "note": "(stereo not drawn)", "INHIBITION": 59.3},
      {"smiles": "O=C(CSc1nnc[nH]1)NCc1cccs1", "INHIBITION": -95.7},
      {"smiles": "O=C(c1ccc(-c2ccc(O)nc2)s1)N1CCCCC1", "INHIBITION": -69.6},
      {"smiles": "O=C(CN1CCCC1c1nc(Cc2ccc(F)cc2)no1)NC1CC1", "note": "(stereo not drawn)", "INHIBITION": 62},
      {"smiles": "O=C(CN1CCCC(c2ncc[nH]2)C1)NCCCN1CCCCCC1=O", "note": "(stereo not drawn)", "INHIBITION": 45.4},
      {"smiles": "CCN1CCCCC1C(=O)N1CCc2onc(-c3ccc(Cl)cc3)c2C1", "note": "(stereo not drawn)", "INHIBITION": 20.2},
      {"smiles": "COCCN(Cc1ccc(C)cc1)Cc1c[nH]cn1", "INHIBITION": 63.8},
      {"smiles": "CCc1ncnc2c1CCN(Cc1ccc(OC)cc1)CC2", "INHIBITION": 26.7},
      {"smiles": "COc1cccc(NC(=O)NCC(O)c2ccc(F)cc2F)c1", "note": "(stereo not drawn)", "INHIBITION": -3.7},
      {"smiles": "Fc1cc(CN2CCOC3(CCOCC3)C2)ccc1Cl", "INHIBITION": -27.8},
      {"smiles": "N#CCCN(C(=O)CCc1cscn1)c1ccc2c(c1)OCCO2", "INHIBITION": -7.46},
      {"smiles": "CS(=O)(=O)CCCNC1CCCN(Cc2noc(C3CC3)n2)C1", "note": "(stereo not drawn)", "INHIBITION": 19.5},
      {"smiles": "CC1(c2ncc(CN3CCSCC3)cn2)CCCCO1", "note": "(stereo not drawn)", "INHIBITION": 40.95},
      {"smiles": "CC(C)c1nnc2n1CCN(Cc1nc3c(F)cccc3[nH]1)C2", "INHIBITION": -65},
      {"smiles": "CCN(CC)Cc1ccc(C(=O)NC2CCc3cc(F)ccc32)o1", "note": "(stereo not drawn)", "INHIBITION": 9.91},
      {"smiles": "Cc1noc(C(C)C)c1C(=O)NCc1cccc(N(C)C)c1", "INHIBITION": 6.14},
      {"smiles": "CC(C)(C)n1cc(C(=O)O)c(-c2ccc(F)cc2F)n1", "INHIBITION": 68.3},
      {"smiles": "Cn1cc(C(=O)NCc2cn3c(n2)CN(C2CCOCC2)CC3)cn1", "INHIBITION": 54.7},
      {"smiles": "Cc1sc(CNS(N)(=O)=O)nc1-c1ccc(Cl)cc1", "INHIBITION": -20.6},
      {"smiles": "NC(=O)CNC1(c2ccc(Br)cc2)CCOCC1", "INHIBITION": 19.4},
      {"smiles": "CC(C)(C)c1ccc(-n2ncc3c2CCCC3N)cc1", "note": "(stereo not drawn)", "INHIBITION": 22.6},
      {"smiles": "CC(C)COCCCNC(=O)NC(C)c1ccc(-n2cncn2)cc1", "note": "(stereo not drawn)", "INHIBITION": -12.3},
      {"smiles": "O=C(c1scc2c1OCCO2)N1CCOC(CCc2ccccc2)C1", "note": "(stereo not drawn)", "INHIBITION": 75},
      {"smiles": "CCc1nc(CN(C)C2CCN(CCn3cccn3)C2)no1", "note": "(stereo not drawn)", "INHIBITION": 14.1},
      {"smiles": "O=C(c1ccsc1)N1CCO[C@@H]2CN(Cc3ccccn3)CC[C@@H]2C1", "INHIBITION": -31.3},
      {"smiles": "Cc1cc(C)n(-c2cncc(NCCNS(C)(=O)=O)n2)n1", "INHIBITION": 29},
      {"smiles": "COc1ccccc1C(=O)N(C)Cc1nnc2ccccn12", "INHIBITION": -81.1},
      {"smiles": "Cc1ccccc1C1(CNC(=O)c2ccc(S(C)(=O)=O)cc2)CC1", "INHIBITION": 30.3},
      {"smiles": "COCCCNC(=O)Cc1cc(-c2ccccc2)on1", "INHIBITION": -34.3},
      {"smiles": "CC(=O)NCc1nnc2n1CCN(c1ncnc3c(C)csc13)CC2", "INHIBITION": 24.7},
      {"smiles": "Cc1ccc(N2CCC3(CC2)CNC(=O)CO3)nn1", "INHIBITION": 21.7},
      {"smiles": "CCn1nc(C)cc1C(=O)OCCNC(=O)c1ccccc1", "INHIBITION": -1.95},
      {"smiles": "CC(C(=O)NC(N)=O)N1CCN(c2ccc(C#N)cc2F)CC1", "note": "(stereo not drawn)", "INHIBITION": -45},
      {"smiles": "CN(C)C(=O)c1cccc(CNc2ccc(C#N)cn2)c1", "INHIBITION": 73.8},
      {"smiles": "COCCN1CCN(C(C)c2nc(C3CC3)no2)CC1", "note": "(stereo not drawn)", "INHIBITION": 28.6},
      {"smiles": "Cc1noc(NC(=O)c2ccc(OC(F)(F)F)cc2)n1", "INHIBITION": 87.6},
      {"smiles": "Clc1cncc(N2CCCC2c2nnc3n2CCCCC3)n1", "note": "(stereo not drawn)", "INHIBITION": -22.4},
      {"smiles": "Cn1cc(CN2CC(C(=O)Nc3ccccc3)C3(CCOCC3)C2)cn1", "note": "(stereo not drawn)", "INHIBITION": 48.2},
      {"smiles": "CCNC(=O)N1CCc2ccc(NC(=O)NCc3ccsc3)cc21", "INHIBITION": 47},
      {"smiles": "COc1ccc(CN2CCOC3(CCCN(c4cnccn4)C3)C2)cc1", "note": "(stereo not drawn)", "INHIBITION": 44.2},
      {"smiles": "COc1ccc(C)c(NC(=O)NCc2cccc(N(C)C)n2)c1", "INHIBITION": -35.2},
      {"smiles": "Cc1nn(C)c2c(NCc3ccccn3)nc(C(C)C)nc12", "INHIBITION": 33.7},
      {"smiles": "N#Cc1cn(C2CC2)c(=O)n(CC(O)c2ccc(Cl)cc2)c1=O", "note": "(stereo not drawn)", "INHIBITION": 9.1},
      {"smiles": "COC(=O)c1cccn1C1CCN(CCN2C(=O)CCC2=O)CC1", "INHIBITION": 1.75},
      {"smiles": "CC(C)c1ccc(/C=C/CC(=O)NC2CCS(=O)(=O)CC2)cc1", "INHIBITION": 71.2},
      {"smiles": "CC(NC(=O)Cn1ccc(=O)n(C)c1=O)c1cc(F)ccc1F", "note": "(stereo not drawn)", "INHIBITION": -35.7}
    ]}
  ]
}
